# Values joined by “and” are separate entries in the source; they are usually repeats but may differ in a detail not shown here. Equal values may be shown once. Records with an inconclusive call do not appear. A call without a number means that no potency is given here. Active and inactive are the calls of the source. Unless noted, the call rests on the fitted dose curve; in most records, active means well fitted curve in the direction sought with a large enough effect in the repeat runs; inconclusive means weak or mixed curves; inactive means no such curve, though single readings can be large; an effect the other way counts as inactive or inconclusive.
# Target: Cytochrome P450 2C9 (Homo sapiens) (UniProt P11712)
# Sequence (P11712 whole entry, looked up): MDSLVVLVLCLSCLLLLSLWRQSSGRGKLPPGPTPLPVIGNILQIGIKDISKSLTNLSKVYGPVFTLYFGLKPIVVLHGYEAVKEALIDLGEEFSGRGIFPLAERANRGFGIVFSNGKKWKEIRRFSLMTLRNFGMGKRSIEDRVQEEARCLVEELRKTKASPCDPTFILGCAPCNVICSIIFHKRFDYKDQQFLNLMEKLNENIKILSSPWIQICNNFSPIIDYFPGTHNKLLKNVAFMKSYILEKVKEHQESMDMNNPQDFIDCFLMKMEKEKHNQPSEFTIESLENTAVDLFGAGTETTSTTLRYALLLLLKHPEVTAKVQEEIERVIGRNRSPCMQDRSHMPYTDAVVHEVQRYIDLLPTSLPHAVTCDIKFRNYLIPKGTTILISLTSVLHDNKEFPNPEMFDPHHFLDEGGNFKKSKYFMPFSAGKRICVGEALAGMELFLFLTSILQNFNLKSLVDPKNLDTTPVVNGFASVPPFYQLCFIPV
# Experiment: Cytochrome P450 family 2 subfamily C member 9 (CYP2C9) small molecule antagonists: luciferase biochemical (cell-free) qHTS assay (AID 1645842); further: nearly all actives have a fitted effect of over 55% in size
# Details: P450-Glo CYP2C9 enzyme assay, luciferin luminescence; series mostly up to 57.4 µM
# Summary of the method: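 P450-Glo CYP2C9 system: proluciferin substrate with enzyme in mix containing 0.4% BSA, 10 min at room temperature, then NADPH regeneration solution added and incubated 1 h at 37C. Detection reagent stopped reaction; luminescence read after 20 min as RLU.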
# Potency means the concentration at half of the fitted maximal effect.
row,Structure (SMILES),Potency
1,O=c1[nH]c(=O)n([C@H]2C[C@H](O)[C@@H](CO)O2)cc1I,inactive
2,Nc1ccc(S(=O)(=O)c2ccc(N)cc2)cc1,inactive
3,CC(=O)Nc1ccccc1,inactive
4,C[N+]1(C)CCCC(OC(=O)C(O)(c2ccccc2)c2ccccc2)C1 (configuration not stated),inactive
5,NS(=O)(=O)c1cc2c(cc1C(F)(F)F)NCNS2(=O)=O,inactive
6,NS(=O)(=O)c1cc(-c2nn[nH]n2)c(NCc2cccs2)cc1Cl,10.7 µM (active) and 19.5 µM (active)
7,Cc1ncc(CO)c(CN)c1O,inactive
8,CCCCCOC(=O)Nc1nc(=O)n([C@@H]2O[C@H](C)[C@@H](O)[C@H]2O)cc1F,inactive
9,CCCCCC(N)=O,inactive
10,CC(C)CCOC(=O)c1ccc(N(C)C)cc1,6.92 µM (active)
11,NC(=O)CC[C@@H](N)C(=O)O,inactive
12,CN[C@@H]1[C@H](O)[C@H](NC)[C@H]2O[C@@]3(O)C(=O)C[C@@H](C)O[C@H]3O[C@@H]2[C@H]1O,inactive
13,CN1CCN(C(=O)C2CCCCC2)CC1,inactive
14,O=C(Cn1ccnc1[N+](=O)[O-])NCc1ccccc1,inactive
15,NS(=O)(=O)c1ccc(NC(=O)CCC(=O)O)cc1,inactive
16,CC(O)CCCCn1c(=O)c2c(ncn2C)n(C)c1=O (configuration not stated),inactive
17,CC(=O)Nc1cccc(O)c1,inactive
18,Cc1cc(C)nc(NS(=O)(=O)c2ccc(N)cc2)n1,inactive

row,Structure (SMILES),Potency
1,CN/C(=C\[N+](=O)[O-])NCCSCc1csc(CN(C)C)n1,inactive
2,CN1C[C@@H]2C[C@H]1CN2c1cc2c(cc1F)c(=O)c(C(=O)O)cn2C1CC1,inactive
3,O=C(NCCCN1CCOCC1)c1ccc(Cl)cc1,inactive
4,Cc1ccccc1N=Nc1ccc(N=Nc2c(O)ccc3ccccc23)c(C)c1,inactive
5,COc1cc(C(=O)NCCCCCC(=O)O)cc(OC)c1OC,inactive
6,COC(=O)c1ccc(O)cc1,inactive
7,CC(C)CCCC(C)CCCC(C)CCCCC(C)CCCC(C)CCCC(C)C (configuration not stated),inactive
8,Cc1c(I)c(=O)n(-c2ccccc2)n1C,inactive
9,C[C@@H]1CCC[C@H](C)N1,inactive
10,COC(=O)c1ccccc1C(=O)c1ccc(OCCN2CCCCC2)cc1,inactive
11,CO[C@@]1(NC(=O)C(C(=O)O)c2ccc(O)cc2)C(=O)N2C(C(=O)O)=C(CSc3nnnn3C)CO[C@@H]21 (some centres not stated),inactive
12,CC1CC(OC(=O)c2ccccc2O)CC(C)(C)C1 (configuration not stated),inactive
13,CCCC(O)C(CC)CO (configuration not stated),inactive
14,CC(CN(C)C)C(C)(O)Cc1ccc(Cl)cc1 (configuration not stated),inactive
15,COCC(=O)Nc1c(I)c(C(=O)NCC(O)CO)c(I)c(C(=O)N(C)CC(O)CO)c1I (configuration not stated),inactive
16,O=C(O)[C@@H]1[C@H]2C[C@H]3c4[nH]c5ccccc5c4CCN3C[C@@H]2CC[C@@H]1O,inactive
17,CCCCCC(C)N (configuration not stated),inactive
18,Nc1ccncc1N,inactive

# Test system: not listed separately
# Experiment: Primary qHTS for inhibitors of nuclear receptor binding SET domain protein 2 (NSD2) in an isogenic RCH-ACV NSD2 p.E1099K mutant (9B) (AID 1645876; active means well fitted curve in the direction sought with a large enough effect; an effect the other way counts as inactive or inconclusive; further: nearly all actives have a fitted effect of over 70% in size)
# Details: RCH-ACV (leukaemia line) NSD2 E1099K (9B) viability, CellTiter-Glo, 72 h; series mostly up to 44.9 µM
row,Structure (SMILES),Potency
1,O=c1[nH]c(=O)n([C@H]2C[C@H](O)[C@@H](CO)O2)cc1I,3.35 µM (active) and 662 nM (active)
2,Nc1ccc(S(=O)(=O)c2ccc(N)cc2)cc1,inactive
3,CC(=O)Nc1ccccc1,inactive
4,C[N+]1(C)CCCC(OC(=O)C(O)(c2ccccc2)c2ccccc2)C1 (configuration not stated),inactive
5,NS(=O)(=O)c1cc2c(cc1C(F)(F)F)NCNS2(=O)=O,inactive
6,NS(=O)(=O)c1cc(-c2nn[nH]n2)c(NCc2cccs2)cc1Cl,inactive
7,Cc1ncc(CO)c(CN)c1O,inactive
8,CCCCCOC(=O)Nc1nc(=O)n([C@@H]2O[C@H](C)[C@@H](O)[C@H]2O)cc1F,inactive
9,CCCCCC(N)=O,inactive
10,CC(C)CCOC(=O)c1ccc(N(C)C)cc1,inactive
11,NC(=O)CC[C@@H](N)C(=O)O,inactive
12,CN[C@@H]1[C@H](O)[C@H](NC)[C@H]2O[C@@]3(O)C(=O)C[C@@H](C)O[C@H]3O[C@@H]2[C@H]1O,inactive
13,CN1CCN(C(=O)C2CCCCC2)CC1,inactive
14,O=C(Cn1ccnc1[N+](=O)[O-])NCc1ccccc1,inactive
15,NS(=O)(=O)c1ccc(NC(=O)CCC(=O)O)cc1,inactive
16,CC(O)CCCCn1c(=O)c2c(ncn2C)n(C)c1=O (configuration not stated),inactive
17,CC(=O)Nc1cccc(O)c1,inactive
18,Cc1cc(C)nc(NS(=O)(=O)c2ccc(N)cc2)n1,inactive

row,Structure (SMILES),Potency
1,CN/C(=C\[N+](=O)[O-])NCCSCc1csc(CN(C)C)n1,inactive
2,CN1C[C@@H]2C[C@H]1CN2c1cc2c(cc1F)c(=O)c(C(=O)O)cn2C1CC1,inactive
3,O=C(NCCCN1CCOCC1)c1ccc(Cl)cc1,inactive
4,Cc1ccccc1N=Nc1ccc(N=Nc2c(O)ccc3ccccc23)c(C)c1,inactive
5,COc1cc(C(=O)NCCCCCC(=O)O)cc(OC)c1OC,inactive
6,COC(=O)c1ccc(O)cc1,inactive
7,CC(C)CCCC(C)CCCC(C)CCCCC(C)CCCC(C)CCCC(C)C (configuration not stated),inactive
8,Cc1c(I)c(=O)n(-c2ccccc2)n1C,inactive
9,C[C@@H]1CCC[C@H](C)N1,inactive
10,COC(=O)c1ccccc1C(=O)c1ccc(OCCN2CCCCC2)cc1,inactive
11,CO[C@@]1(NC(=O)C(C(=O)O)c2ccc(O)cc2)C(=O)N2C(C(=O)O)=C(CSc3nnnn3C)CO[C@@H]21 (some centres not stated),inactive
12,CC1CC(OC(=O)c2ccccc2O)CC(C)(C)C1 (configuration not stated),inactive
13,CCCC(O)C(CC)CO (configuration not stated),inactive
14,CC(CN(C)C)C(C)(O)Cc1ccc(Cl)cc1 (configuration not stated),inactive
15,COCC(=O)Nc1c(I)c(C(=O)NCC(O)CO)c(I)c(C(=O)N(C)CC(O)CO)c1I (configuration not stated),inactive
16,O=C(O)[C@@H]1[C@H]2C[C@H]3c4[nH]c5ccccc5c4CCN3C[C@@H]2CC[C@@H]1O,inactive
17,CCCCCC(C)N (configuration not stated),inactive
18,Nc1ccncc1N,inactive

# Source: PubChem BioAssay (NCATS)
